47 compounds from PubChem BioAssay (NCATS) can be followed below.

A short description of assay [1]: Validation screen for inhibitors of Lassa infection (AID 463096; calls by dose curve; further: potency means the concentration at half of the fitted maximal effect).
In assay [2] the target is Ferritin light chain (Equus caballus) (UniProt P02791). The assay is described as follows: qHTS Validation Assay for Identification of Novel General Anesthetics (AID 2323). Put shortly: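 Normalized fluorescence response, scaled between free 1-AMA and 1-AMA/apoferritin complex, fitted to a four-parameter Hill equation for concentration-effect values. Binding mix: 10 uM horse-spleen apoferritin, 50% saturated 1-AMA in PBS; read 380/535 nm after 10 min.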
Sequence of Ferritin light chain (Equus caballus) (P02791 2-175 limits assumed): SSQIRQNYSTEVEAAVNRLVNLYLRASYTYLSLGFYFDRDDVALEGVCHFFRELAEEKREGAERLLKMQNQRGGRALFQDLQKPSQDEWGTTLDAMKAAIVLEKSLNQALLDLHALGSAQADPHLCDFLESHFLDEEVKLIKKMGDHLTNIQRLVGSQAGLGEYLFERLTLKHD

In assay [3] the target is ATP-dependent DNA helicase Q1 (Homo sapiens) (UniProt P46063). The assay is described as follows: qHTS Validation Assay for Inhibitors of RecQ-Like Dna Helicase 1 (RECQ1) (AID 2353). Put shortly: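 50 nM RECQ1T1 preincubated 15 min with compound in Tris pH 8.0 buffer with MgCl2, DTT, Tween-20 and 2.5 ug/ml poly(dI-dC); started with 200 nM TAMRA/BHQ-2 forked duplex and 2 mM ATP. Unwinding read as fluorescence (525/598 nm), two reads 2 h apart.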
Sequence of ATP-dependent DNA helicase Q1 (Homo sapiens) (P46063 whole entry, looked up): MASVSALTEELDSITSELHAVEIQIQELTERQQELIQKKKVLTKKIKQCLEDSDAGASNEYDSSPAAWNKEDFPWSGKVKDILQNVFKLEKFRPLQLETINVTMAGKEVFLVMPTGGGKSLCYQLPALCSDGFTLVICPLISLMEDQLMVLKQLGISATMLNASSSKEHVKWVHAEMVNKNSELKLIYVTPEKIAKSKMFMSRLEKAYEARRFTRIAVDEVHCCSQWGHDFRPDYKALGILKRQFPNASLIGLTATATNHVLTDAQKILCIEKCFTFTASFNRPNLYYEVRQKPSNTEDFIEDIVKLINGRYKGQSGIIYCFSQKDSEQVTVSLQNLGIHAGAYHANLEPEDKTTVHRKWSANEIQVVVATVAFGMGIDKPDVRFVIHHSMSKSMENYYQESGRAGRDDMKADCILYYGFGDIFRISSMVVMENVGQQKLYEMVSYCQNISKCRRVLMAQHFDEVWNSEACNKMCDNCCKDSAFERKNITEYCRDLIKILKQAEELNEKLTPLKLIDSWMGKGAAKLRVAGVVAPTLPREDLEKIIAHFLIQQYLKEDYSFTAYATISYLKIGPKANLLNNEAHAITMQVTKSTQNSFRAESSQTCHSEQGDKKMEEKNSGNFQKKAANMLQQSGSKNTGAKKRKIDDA

A short description of assay [4]: Cytometric Cell-Based qHTS for Inhibitors of the mTORC1 Signaling Pathway in MEF (Tsc2-/-, p53-/-) Cells (AID 2660).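 Further: percent of cells above a phospho-rpS6 to PI ratio cutoff in each well.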 Put shortly: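 Immunofluorescence qHTS of rpS6 Ser235/236 phosphorylation: MEFs (Tsc2-/-, p53-/-) treated 24 h, 37 C, in DMEM + 10% FBS. Alexa-488 signal normalized to PI count, referenced to rapamycin (7.5 nM) and DMSO; PI cell number recorded for viability.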
A general note: qHTS replaces the single test concentration by a dilution series.

Assay [5] is described as follows: High Content Imaging Cell-Based qHTS for Inhibitors of the mTORC1 Signaling Pathway in MEF (Tsc2-/-, p53-/-) Cells (AID 2666).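 Further: percent of cells scored positive for phospho-rpS6 Ser235/236 immunostaining by imaging.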 To be noted: at 38.3 µM (top of the series). Put shortly:
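Phospho-rpS6 (Ser235/236) immunofluorescence, normalized and scored as % positive cells using rapamycin and DMSO controls, was read in empty-vector Tsc2-/-, p53-/- MEFs after 24 h compound exposure at 37 C; propidium iodide counted cells.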

Assay [6] in a line: High Content Imaging Cell-Based qHTS for Inhibitors of the mTORC1 Signaling Pathway in MEF Cells (AID 2667).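 Further: Tsc2-/- p53-/- MEFs stably re-expressing wild-type Tsc2 exposed 24 h.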 Put shortly:
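WT MEFs (Tsc2-/-, p53-/- re-expressing Tsc2), in DMEM + 10% FBS, were treated with compound for 24 h at 37 C. Cells were then fixed and stained for phospho-rpS6 Ser235/236 with propidium iodide as cell count. Values are % positive cells, with thresholds set against rapamycin-treated cells.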

A short description of assay [7]: Cytometry Cell-Based qHTS for Inhibitors of the mTORC1 Signaling Pathway in MEF cells (AID 2668). Further: potency means the concentration at half of the fitted maximal effect. Put shortly: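 In MEFs grown in DMEM + 10% FBS, a 24 hrs compound exposure preceded imaging of phospho-rpS6 Ser235/236 by laser-scanning cytometry.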
Assay [8] is described as follows: Validation screen for small molecules that induce DNA re-replication in MCF 10A normal breast cells (AID 463097). Further: nearly all actives have a fitted effect of over 60% in size. Put shortly:
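Following 48 hr compound incubation (37 C, 5% CO2), MCF 10A cells receive Hoechst for 40 min at 37 C. Nuclei are then scanned (excitation 405 nm, emission 500-530 nm) for total fluorescence intensity.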

Assay [9] is described as follows: qHTS Assay for Identification of Small Molecule Inducers of Hypoxia Response (AID 2120; active means well fitted curve in the direction sought with a large enough effect in the signal ratio, with a control signal flat, not every such curve was filed as active; the % refers to the signal ratio). Put shortly:
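Induction of beta-lactamase reporter activity was measured in CellSensor HRE-bla ME-180 cells after 17 h compound treatment at 37 degrees C, using CCF4 substrate and the 460nm/530nm emission ratio to derive AC50 values.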

For assay [10], the target named is RecQ-like DNA helicase BLM (Homo sapiens) (UniProt P54132). The assay is described as follows: qHTS Validation Assay for Inhibitors of Bloom's syndrome helicase (BLM) (AID 2364). Put shortly:
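50 nM BLM preincubated 15 min at room temperature with compound in pH 8.0 Tris buffer containing 2.5 ug/ml poly(dI-dC); started with 200 nM TAMRA/BHQ-2 forked duplex and 2 mM ATP (final). Unwinding read as TAMRA fluorescence increase, two reads 2 h apart.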

Records with an inconclusive call do not appear. A call without a number means that no potency is given here. The source made the active and inactive calls. Unless noted, the call rests on the fitted dose curve; in most records, active means well fitted curve in the direction sought with a large enough effect; inconclusive means small, poorly fitted or top-dose-only effect, or another doubt; inactive means no such curve, though single readings can be large; an effect the other way counts as inactive or inconclusive.

Sequence of RecQ-like DNA helicase BLM (Homo sapiens) (P54132 whole entry, looked up): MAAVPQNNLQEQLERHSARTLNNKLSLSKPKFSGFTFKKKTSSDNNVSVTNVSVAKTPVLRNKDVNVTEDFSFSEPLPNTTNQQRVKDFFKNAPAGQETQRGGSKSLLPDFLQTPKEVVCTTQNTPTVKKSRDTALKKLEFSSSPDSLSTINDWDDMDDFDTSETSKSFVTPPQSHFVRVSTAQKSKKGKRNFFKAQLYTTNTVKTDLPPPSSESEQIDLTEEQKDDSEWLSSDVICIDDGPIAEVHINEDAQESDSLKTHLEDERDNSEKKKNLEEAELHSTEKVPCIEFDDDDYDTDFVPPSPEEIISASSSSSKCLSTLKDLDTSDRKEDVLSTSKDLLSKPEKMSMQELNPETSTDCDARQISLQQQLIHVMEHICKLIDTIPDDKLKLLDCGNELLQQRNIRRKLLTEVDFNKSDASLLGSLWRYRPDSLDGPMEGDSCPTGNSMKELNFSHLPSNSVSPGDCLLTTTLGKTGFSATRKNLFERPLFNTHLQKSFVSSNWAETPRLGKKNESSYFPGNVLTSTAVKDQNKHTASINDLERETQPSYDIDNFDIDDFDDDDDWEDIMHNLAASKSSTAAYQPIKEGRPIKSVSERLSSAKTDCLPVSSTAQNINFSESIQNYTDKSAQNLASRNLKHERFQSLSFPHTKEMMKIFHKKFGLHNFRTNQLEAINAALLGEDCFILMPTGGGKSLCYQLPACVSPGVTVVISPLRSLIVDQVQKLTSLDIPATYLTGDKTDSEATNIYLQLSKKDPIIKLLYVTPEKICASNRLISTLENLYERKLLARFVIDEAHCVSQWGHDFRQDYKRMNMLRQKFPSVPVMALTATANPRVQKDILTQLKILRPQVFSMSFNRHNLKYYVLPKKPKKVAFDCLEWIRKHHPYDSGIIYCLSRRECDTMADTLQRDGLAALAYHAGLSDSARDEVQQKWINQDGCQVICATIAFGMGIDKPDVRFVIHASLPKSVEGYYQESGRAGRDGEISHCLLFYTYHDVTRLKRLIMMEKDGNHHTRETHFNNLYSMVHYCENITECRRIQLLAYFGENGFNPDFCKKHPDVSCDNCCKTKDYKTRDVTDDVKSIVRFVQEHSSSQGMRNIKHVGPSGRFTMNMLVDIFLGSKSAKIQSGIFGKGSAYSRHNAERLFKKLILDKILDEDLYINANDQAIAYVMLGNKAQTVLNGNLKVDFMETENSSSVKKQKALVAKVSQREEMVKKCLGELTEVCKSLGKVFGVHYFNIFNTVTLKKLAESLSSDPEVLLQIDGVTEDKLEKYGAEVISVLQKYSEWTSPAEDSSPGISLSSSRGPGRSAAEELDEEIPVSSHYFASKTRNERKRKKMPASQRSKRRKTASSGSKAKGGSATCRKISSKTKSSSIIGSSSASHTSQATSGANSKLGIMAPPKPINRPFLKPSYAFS

In the case of `C[C@]12CCC(=O)C=C1CC[C@@H]1[C@@H]2C(=O)C[C@@]2(C)[C@H]1CC[C@]2(O)C(=O)CO`, the Potency result in assay [1] is “inactive”. On to `COC(=O)C1=CCCN(C)C1`, for which the result in assay [2], in assay [3], in [4], in assay [5] and in [6] was inactive. Moreover, the Potency entry in [7], in assay [1] and in [8] was “inactive” throughout. Take `CCCCCCCCC(=O)NCc1ccc(O)c(OC)c1`: the compound was called inactive in [3]. In addition, the Potency entry in assay [1] and in assay [8] was “inactive” in each case. With `CNC[C@H](O)c1ccc(O)c(O)c1`, the Potency result in assay [1] was “inactive”. Still for that read-out and setting: as for `C[N+](C)(C)CCOC(=O)CCC(=O)OCC[N+](C)(C)C`, the entry is “inactive”. On to `CN(C)C(=S)SSC(=S)N(C)C`, for which, in assay [9], the result was inactive. On to `O=C(O)CCc1nc(-c2ccccc2)c(-c2ccccc2)o1`, for which, in assay [1], the Potency result is “inactive”. On the same count and under the same terms, as for `O=C(c1ccc(F)cc1)C1CCN(CCn2c(=O)[nH]c3ccccc3c2=O)CC1`, the entry is “inactive”; as for `C[n+]1cc2c3c(ccc2c2ccc4cc5c(cc4c21)OCO5)OCO3`, 2000 nM (active); as for `CN(C)CCN(Cc1cccs1)c1ccccn1`, “inactive”. On the same count and under the same terms, as for `Clc1ccc(Cn2c(CN3CCCC3)nc3ccccc32)cc1`, the entry is “inactive”. Still for that read-out and setting: as for `CCCCNc1ccc(C(=O)OCCN(C)C)cc1`, the entry is “inactive”. Turning to `Brc1c(NC2=NCCN2)ccc2nccnc12`, the call in assay [2] was inactive. In addition, the Potency entry in assay [1] was “inactive”. Consider `COc1cc(C(=O)OCCCN2CCCN(CCCOC(=O)c3cc(OC)c(OC)c(OC)c3)CC2)cc(OC)c1OC`, for which the Potency entry in [1] is “inactive”. Regarding `COP(=O)(OC)OC=C(Cl)Cl`, in assay [9], the call was inactive. Regarding `CN(C)C/C=C(/c1ccc(Br)cc1)c1cccnc1`, the Potency result in [1] was “inactive”. Still for that read-out and setting: as for `NCCc1ccc(O)c(O)c1`, the entry is “inactive”; as for `Cc1ccc(C(=O)Nc2ccc(S(=O)(=O)O)c3cc(S(=O)(=O)O)cc(S(=O)(=O)O)c23)cc1NC(=O)c1cccc(NC(=O)Nc2cccc(C(=O)Nc3cc(C(=O)Nc4ccc(S(=O)(=O)O)c5cc(S(=O)(=O)O)cc(S(=O)(=O)O)c45)ccc3C)c2)c1`, “inactive”.

Turning to `NS(=O)(=O)c1cc2c(cc1Cl)NCNS2(=O)=O`, the Potency entry in [1] was “inactive”. Regarding `c1ccc2nc(N3CCNCC3)ccc2c1`, the result in assay [2], in [3] and in assay [10] was inactive. Further, the Potency entry in assay [1] and in assay [8] was “inactive” each time. For the compound `CN(C(=O)CCCOc1ccc2[nH]c(=O)ccc2c1)C1CCCCC1`, in assay [1], the Potency entry was “inactive”. Consider `C[N+](C)(C)CCCCCCCCCC[N+](C)(C)C`, for which the call in assay [2] was inactive. Moreover, the Potency entry in assay [1] is “inactive”. As for `COc1ccc(C(=O)N2CCCC2=O)cc1`, the result in assay [2], in assay [3], in assay [4], in [5] and in [6] was inactive. Besides, the Potency entry in [7], in assay [1] and in [8] was “inactive” in each case. `CNC(=O)Oc1cccc2ccccc12`: the call in assay [9] was inactive.

Turning to `NC(N)=NC(=O)c1nc(Cl)c(N)nc1N`, the result in assay [2] and in [10] was inactive. For the same compound, in [1], the Potency result is “inactive”. `Oc1c(Br)cc(Br)cc1Br`: the outcome in assay [9] was inactive.

As for `COC(=O)[C@@H](N)Cc1ccc(O)c(O)c1`, in assay [1], the Potency result is “inactive”.

`Cc1ccc(=O)n(-c2ccccc2)c1`: the Potency entry in assay [1] is “inactive”. Regarding `NC(N)=N/N=C/c1c(Cl)cccc1Cl`, the outcome in assay [10] was inactive. The Potency result in assay [1] was “inactive”.

With `NC(=O)CN1CCCC1=O`, the outcome in assay [2], in [3], in [4], in assay [5] and in assay [6] was inactive. Further, the Potency result in assay [7], in [1] and in assay [8] was “inactive” in each case. On to `CC[C@H]1CN2CCc3cc(OC)c(OC)cc3[C@@H]2C[C@@H]1C[C@H]1NCCc2cc(OC)c(OC)cc21`, for which the Potency is 5210 nM (active) in assay [7] and 158 nM (active) in assay [1]. As to `C[C@@H]1C[C@@H]([C@H](O)CC2CC(=O)NC(=O)C2)C(=O)[C@@H](C)C1`, the call in [9] was inactive.

With `CC(N)C(=O)OC(C)(C)Cc1ccc(Cl)cc1` (configuration not stated), the result in assay [2], in assay [3] and in assay [10] was inactive. Further, the Potency entry in assay [1] and in assay [8] was “inactive” in each case. In the case of `O=C(O)c1nn(Cc2ccc(Cl)cc2Cl)c2ccccc12`, the compound was called inactive in assay [2], in assay [3], in [10], in assay [4], in assay [5] and in assay [6]. For the same compound, the Potency entry in [7], in assay [1] and in assay [8] was “inactive” in each case.

As to `COc1cc2c(cc1OC)-c1cc(=Nc3c(C)cc(C)cc3C)n(C)c(=O)n1CC2`, in [1], the Potency result was “inactive”. Still for that read-out and setting: the value for `CCc1cccc2c3c([nH]c12)C(CC)(CC(=O)O)OCC3` (configuration not stated) was “inactive”. Same read-out and setting: as for `CC(=O)OCC1=C(C(=O)O)N2C(=O)[C@@H](NC(=O)CSc3ccncc3)[C@H]2SC1`, the entry is “inactive”. The same measure, in the same setting: the value for `CCn1ccnc1CC1COc2ccccc2O1` (configuration not stated) was “inactive”; that for `NCCc1cnc[nH]1` was “inactive”. Turning to `Cc1ccc(/C(=C\CN2CCCC2)c2ccccn2)cc1`, the Potency entry in [1] is “inactive”.

As for `CC(C)NCC(O)COc1ccc(COCCOC(C)C)cc1` (configuration not stated), in assay [1], the Potency result was “inactive”. Still for that read-out and setting: the value for `O=C(CCNNC(=O)c1ccncc1)NCc1ccccc1` was “inactive”; that for `Cc1[nH]c(=O)c(C#N)cc1-c1ccc2nccn2c1` was “inactive”; that for `C[C@]12C=CC(=O)C=C1CC[C@H]1[C@@H]3C[C@@H](O)[C@](O)(C(=O)CO)[C@@]3(C)C[C@H](O)[C@@]12F` was “inactive”. On the same count and under the same terms, as for `O=C(O)CP(=O)(O)O`, the entry is “inactive”; as for `CCCCC1C(=O)N(c2ccccc2)N(c2ccccc2)C1=O`, “inactive”.

For the compound `CCCCNc1c(C(=O)OCC)c(C)nc2c1cnn2CC`, in [1], the Potency result was “inactive”.
